# High-throughput results: PubChem BioAssay, several laboratories
# Rows were chosen to be rich in hits. Some 3.9% of all compounds tested hit in one or more screens of this group.
# CCHF vOTU inh-1 = blocks the CCHF virus ovarian tumor domain protease; hit rate 0.55% among 370,000; CCHFV vOTU protease, Pep-AMC fluorescence; inhibition, % at 11.5 µM; also: 0% = vehicle wells with enzyme and 100% = no enzyme wells
# BoNT F protease = blocks Botulinum neurotoxin F light chain protease; inhibition, % at 10 µM; Multiplex microsphere protease cleavage assay, flow cytometry; hit rate 0.22% among 360,000; in the data active = inhibition above about 35%, passing the limit was not always enough; inconclusive = no clear call, values can overlap the other calls; also: plate controls were buffer without enzyme for full effect and enzyme alone for no effect
# Anthrax LF prot = blocks Bacillus anthracis lethal factor protease; hit rate 0.12% among 360,000; AID 588501; inhibition, % at 10 µM; multiplex microsphere protease cleavage assay, LF; P15917; in the data active = inhibition above about 30%; inconclusive = no clear call, values can overlap the other calls; also: plate controls were buffer without enzyme for full effect and enzyme alone for no effect
# Bead autofluor = compound fluorescence in toxin protease inhibitor counterscreen; compound autofluorescence counterscreen, microsphere flow cytometry; stronger effect = higher value; fluorescence intensity (no concentration beside the values); hit rate 3.1% among 360,000; in the data active = fluorescence intensity above about 16000; inconclusive = no clear call, values can overlap the other calls
# BoNT-A LC inh2 = inhibitors of Botulinum neurotoxin A light chain protease | multiplex microsphere protease substrate cleavage, flow cytometry | inhibition, % at 10 µM | hit rate 0.17% among 360,000 | AID 588499; in the data active = inhibition above about 30%; inconclusive = no clear call, values can overlap the other calls; also: plate controls were buffer without enzyme for full effect and enzyme alone for no effect
# SARS 3CLpro inh-1 = SARS-CoV 3CLpro protease inhibition | recombinant SARS-CoV 3CLpro, quenched FRET peptide cleavage | hit rate 0.14% among 290,000 | inhibition, % at 6 µM | AID 1706 | P0C6X7; in the data active = inhibition above about 12%
# SARS 3CLpro inh-2 = SARS 3CLpro inhibition, confirmation assay | hit rate 36% among 380 | QFRET protease activity assay | shares compounds with SARS 3CLpro inh-1 | inhibition, % at 6 µM; in the data active = inhibition above about 13%
# BoNT-A LC CP1 = BoNT/A light chain protease inhibition | inhibition, % at 10 µM | multiplex microsphere protease assay, flow cytometry | shares compounds with BoNT F protease | hit rate 3% among 720; in the data active = inhibition above about 32%
# BoNT-F LC CP1 = inhibitors of Botulinum neurotoxin F light chain protease | shares compounds with BoNT F protease | multiplex microsphere protease cleavage assay, flow cytometry | inhibition, % at 10 µM | 720 tested, under 10 active | AID 602140; call rule not given here
# Anthrax LF CP1 = inhibitors of Bacillus anthracis lethal factor protease | shares compounds with BoNT F protease | multiplex microsphere protease cleavage assay, LF | inhibition, % at 10 µM | 720 tested, under 10 active; call rule not given here
# CCHF vOTU inh-2 = CCHFV vOTU protease inhibition, confirmation. Recombinant CCHFV vOTU, Pep-AMC fluorescence. AID 686976. shares compounds with CCHF vOTU inh-1. hit rate 17% among 1,900. inhibition, % at 11.5 µM
# Starred values were filed as active, the others as inactive; ? = inconclusive; / = no result shown. Rule as the data show it, unless noted: active = inhibition above about 30%; inactive = the rest.
SMILES,CCHF vOTU inh-1,BoNT F protease,Anthrax LF prot,Bead autofluor,BoNT-A LC inh2,SARS 3CLpro inh-1,SARS 3CLpro inh-2,others
COc1ccc(N2CCN(C(=O)c3ccc(Cl)c(S(=O)(=O)N4CCOCC4)c3)CC2)cc1,12,-4,5,3568,-1,/,/,
COc1ccc2c(n1)Sc1nc3ccccc3nc1N2,59*,1,5,4878,30*,-4,/,BoNT-A LC CP1=9;BoNT-F LC CP1=-5;Anthrax LF CP1=2;CCHF vOTU inh-2=-2
Cc1ccc(NC(=O)Cc2ccc(Cl)cc2)nc1,-10,?,47*,?,3,/,/,BoNT-A LC CP1=-2;BoNT-F LC CP1=-6;Anthrax LF CP1=-1
CCOc1ccc(S(=O)(=O)N2CCC(C(=O)Nc3cc(S(C)(=O)=O)ccc3Cl)CC2)cc1,1,-14,-1,?,-6,/,/,
COC(=O)CSc1nc(N)c2c3c(sc2n1)C(c1ccccc1)SC(c1ccccc1)C3 (stereo not drawn),/,1,7,2397,30*,0,/,BoNT-A LC CP1=2;BoNT-F LC CP1=2;Anthrax LF CP1=-3
COc1cc(C(=O)NCc2ccc3[nH]c(C)cc3c2)cc(OC)c1OC,-10,-70,-36,2596,53*,-2,/,BoNT-A LC CP1=0;BoNT-F LC CP1=-12;Anthrax LF CP1=-4
CCN(CC)c1ccc(/C=N/NC(=O)c2nnn(-c3nonc3N)c2C(C)C)c(O)c1,31*,8,-1,4946,1,14*,3,CCHF vOTU inh-2=-20
CC1(C)CC(NC(=O)c2cccc([N+](=O)[O-])c2)CC(C)(C)N1,-3,1,30*,3713,0,1,/,BoNT-A LC CP1=0;BoNT-F LC CP1=-6;Anthrax LF CP1=-3
C=C1c2nc3ccccc3n2C=C(c2ccc(C)cc2)N1c1ccccc1,35*,-1,-6,3215,0,/,/,CCHF vOTU inh-2=-2
COC(=O)c1ccccc1-c1ccc(/C=N/NC(N)=O)o1,-6,/,/,/,/,2,/,
O=C(CCN1CCOCC1)c1ccc(Cl)cc1,-5,42*,-2,3570,5,2,/,BoNT-A LC CP1=0;BoNT-F LC CP1=-1;Anthrax LF CP1=2
COc1cc2c(cc1OC)C(C)N(S(=O)(=O)c1cccs1)CC2 (stereo not drawn),-4,-7,32*,3519,6,-1,/,BoNT-A LC CP1=1;BoNT-F LC CP1=-2;Anthrax LF CP1=-1
COc1ccc(N2CCCN(CC(=O)Nc3ccc(Cl)c(Cl)c3)CC2)cc1,0,/,/,/,/,/,/,
C=CCN1C(=O)C2(OCCCO2)c2ccccc21,6,-2,10,3449,-1,0,/,
Cc1cc(C(=O)c2ccccc2)c(NC(=O)CCl)s1,32*,-3,-2,2448,0,76*,81*,CCHF vOTU inh-2=-1
O=C(Cc1cccs1)Nc1ccc(S(=O)(=O)Nc2ncccn2)cc1,6,-8,-2,3087,0,2,/,
COC1=C(Br)C(=O)c2ncccc2C1=O,101*,-6,-6,4047,0,/,/,
Cc1ccc2c(c1)c1c(n2CC(O)CN2CCCCCC2)CCCC1 (stereo not drawn),35*,-22,-9,3894,-4,20*,0,CCHF vOTU inh-2=-1
CC(C)CCN(C(=O)c1csnn1)C(C(=O)NC1CCCC1)c1ccc(F)cc1 (stereo not drawn),10,91*,6,3226,3,6,/,BoNT-A LC CP1=-1;BoNT-F LC CP1=-2;Anthrax LF CP1=-7
CC(=O)Nc1nc(COc2ccccc2)cs1,-2,2,0,11092,0,0,/,
CCN(C(=O)Cn1cc(C(=O)C(=O)N2CCOCC2)c2ccccc21)c1ccccc1,-6,-6,4,4793,-2,6,/,
O=S(=O)(c1cccc(NC(=S)N2CCN(c3ccccc3F)CC2)c1)C(F)F,4,-2,-3,2606,0,3,/,
Cc1c(NC(=O)C2CCCN(S(=O)(=O)c3ccccc3[N+](=O)[O-])C2)c(=O)n(-c2ccccc2)n1C (stereo not drawn),-1,/,/,/,/,/,/,
Cc1ccc(S(=O)(=O)/N=C2\C=C(Nc3cccc(C(=O)O)c3)C(=O)c3ccccc32)cc1,105*,7,-6,5674,0,14*,8,CCHF vOTU inh-2=99*
CCOC(=O)CC[C@@]1(C(=O)OCC)C[C@@H](CC(=O)N2CCOCC2)C(=O)N2CCCC=C21,-8,/,/,/,/,/,/,
SMILES,CCHF vOTU inh-1,BoNT F protease,Anthrax LF prot,Bead autofluor,BoNT-A LC inh2,SARS 3CLpro inh-1,SARS 3CLpro inh-2,others
Cc1ccccc1NS(=O)(=O)c1ccc(NC(=O)N2CCCCC2)cc1,18,-4,-4,5534,1,-2,/,
COC1C(OC(=O)c2ccc(C)[nH]2)C(O)C(Oc2ccc3c(O)c(NC(=O)c4ccc(O)c(CC=C(C)C)c4)c(=O)oc3c2Cl)OC1(C)C (stereo not drawn),38*,-1,-4,4283,0,13*,11,CCHF vOTU inh-2=16
COc1ccc(N2CCN(C(=O)c3sc4ncn(CC(=O)N5CCCCC5C)c(=O)c4c3C)CC2)cc1 (stereo not drawn),8,-1,0,4943,0,4,/,
COc1ccc(OCC(=O)Nc2ccc(OC)c(S(=O)(=O)N3CCCCC3)c2)cc1,8,-5,-2,6228,-3,/,/,
NCCCCCNC(=O)c1nc[nH]c1C(=O)NCC(=O)OCc1ccccc1,11,0,-2,3402,1,/,/,
O=c1cc(-c2ccc(O)cc2)oc2c(-c3c(O)cc(O)c4c(=O)cc(-c5ccc(O)cc5)oc34)c(O)cc(O)c12,20,-13,-6,5691,-1,/,/,
COC(=O)c1c(C)oc(C)c1S(=O)(=O)N(Cc1ccccc1)C(C)C,-2,?,14,3310,-1,-2,/,
CCCCOc1ccc(Nc2cc(Cl)ccc2C(=O)O)cn1,37*,-32,6,3745,0,8,7,CCHF vOTU inh-2=-4
CC(NC(=O)Nc1nccs1)(C(F)(F)F)C(F)(F)F,-1,-2,3,2839,0,-3,/,
CCOc1ccc(-n2c(SCC(=O)Nc3ccccc3-c3ccccc3)nnc2-c2ccncc2)cc1,1,/,/,/,/,/,/,
CCn1c(C)cc(/C=C2/NC(=O)N(CC(=O)Nc3cccc(C)c3)C2=O)c1C,31*,-7,-2,10929,0,2,/,CCHF vOTU inh-2=3
NS(=O)(=O)c1ccc(Nc2ccc([N+](=O)[O-])c3nonc23)cc1,31*,-2,-1,4384,-1,15*,6,CCHF vOTU inh-2=17
COc1ccc(C2CCC3(CCC(=O)N3CCO)CC2)cc1 (stereo not drawn),-1,/,/,/,/,/,/,
CC(C)CN(CC(C)C)C(=O)CN1C(=O)NC2(CCc3ccccc3C2)C1=O (stereo not drawn),9,-18,-1,3003,-1,-3,/,
